# NALP1 yeast inh: inhibitors of NALP1 inflammasome in yeast | inhibition, % at 10 µM | 280,000 compounds, 0.61% hits | S. cerevisiae NALP1/ASC/caspase-1 growth, X-gal OD620, 72 h; in the data active means inhibition mostly above about 24%, no sharp cut-off; inactive means mostly below about 32%
# PfHsp90 set2: growth inhibition of yeast expressing Plasmodium Hsp90; inhibition, % at 9.4 µM; S. cerevisiae expressing PfHsp90, BacTiter-Glo ATP, 48 h; yeast lacking PDR1 and PDR3 efflux regulators; 310,000 compounds, 0.32% hits; AID 504621;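 active means every replicate shows inhibition above about 80%, whatever the replicate mean, limit read from the data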;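 further: 0% = DMSO neutral controls and 100% = 20 µM radicicol positive controls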
# TIM10 inh: growth inhibitors of TIM10 yeast strain. 330,000 compounds, 1.4% hits. S. cerevisiae TIM10 strain growth, BacTiter-Glo luminescence, 24 h. inhibition, % at 10 µM. AID 463195;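 active means inhibition of 40% or more at the single tested concentration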;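 further: wild-type TIM10 isogenic control strain grown at permissive 25 °C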
# NLRP3 yeast inh: blocks the NALP3 inflammasome reconstituted in yeast; Yeast reconstituted NLRP3/ASC/caspase-1, beta-gal luminescence, 24 h; inhibition, % at 10 µM; 330,000 compounds, 0.39% hits;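 active means inhibition of 50% or more; inactive means inhibition below 50%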;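 further: plate controls were induced DMSO wells for no effect and uninduced yeast grown without galactose for full effect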
# tim10-1 inh: growth inhibitors of tim10-1 mutant yeast; S. cerevisiae tim10-1 ts strain growth, BacTiter-Glo, 24 h; AID 463190; inhibition, % at 20 µM; 330,000 compounds, 2.2% hits;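 active means inhibition of at least 40%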;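 further: mutant grown at 25 °C; 0% = DMSO wells with yeast and 100% = wells holding no yeast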
# tim23-1 inh: inhibits growth of tim23-1 mutant yeast; S. cerevisiae tim23-1 growth, BacTiter-Glo luminescence, 24 h; inhibition, % at 20 µM; 330,000 compounds, 1.3% hits;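 active means growth inhibition of the mutant yeast at or above 50%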;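 further: temperature-sensitive mutant grown at 25 °C; plate controls were DMSO-treated mutant yeast for no effect and medium wells lacking yeast for full effect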
# tim10-1 confirm: confirmation of tim10-1 mutant yeast growth inhibitors | shares compounds with tim10-1 inh | 7,400 compounds, 56% hits | S. cerevisiae tim10-1 ts strain growth, BacTiter-Glo, 24 h | inhibition, % at 20 µM;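 active means inhibition of yeast growth at or above a set limit in either of two repeat tests at 20 µM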;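 further: tim10-1 mutant grown at permissive 25 °C to find synthetic lethal compounds; 0% = DMSO yeast wells and 100% = medium wells without yeast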
# tim10 confirm: confirmation of TIM10 yeast growth inhibitors | shares compounds with TIM10 inh | S. cerevisiae tim10 strain growth, BacTiter-Glo luminescence, 24 h | inhibition, % at 10 µM | 4,600 compounds, 63% hits;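 active means inhibition of yeast growth at or above a set limit in either of two replicates at 10 µM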;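 further: this counterscreen used the strain with wild-type TIM10; 0% = yeast with DMSO and 100% = medium wells lacking yeast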
# * hit, by the source's call; x = no result given. Hits are enriched below; roughly 4.2% of the tested compounds scored in any of these assays.
SMILES,NALP1 yeast inh,PfHsp90 set2,TIM10 inh,NLRP3 yeast inh,tim10-1 inh,tim23-1 inh,tim10-1 confirm,tim10 confirm
Nn1c(SCc2c(F)cccc2F)nnc1-c1ccccn1,29,-10,26,8,18,28,x,x
CCC(=O)Nc1nc(C)c(-c2csc(Nc3ccccn3)n2)s1,7,6,42*,1,40*,35,30,47*
C[C@H](CO)N1C[C@H](C)[C@@H](CN(C)Cc2ccccc2)Oc2c(NC(=O)C3CC3)cccc2C1=O,x,11,-3,7,-3,11,x,x
O=C(COc1ccccc1F)Nc1ccc(S(=O)(=O)NCc2ccco2)cc1,-24,0,40*,-17,46*,28,33*,-17
Cc1nc(Nc2ccccc2)sc1-c1ccccc1,38,3,63*,18,54*,49,54*,-32
N/C(=N\OC(=O)CCCOc1ccccc1)c1ccccc1,14,-2,51*,14,44*,41,37*,35*
CCN(CC(=O)Nc1ccc(Br)cc1)C(=O)Cc1cccc(F)c1,4,-11,-3,14,-17,3,x,x
Cc1nc(NC(=O)/C=C/c2ccccc2)n[nH]1,51,19,61*,17,60*,44,59*,53*
Cc1ccc(Nc2ncccc2C(=O)NCc2cccs2)c(C)c1,10,x,51*,1,49*,36,33*,39*
O=[N+]([O-])c1ccc(/C=N/n2cnc3ccccc32)s1,54*,105*,79*,6,49*,40,57*,90*
Cc1ccc(NC(=O)c2cc(S(=O)(=O)NCCC3=CCCCC3)ccc2F)cc1,14,-20,54*,9,50*,42,41*,-12
CC(NC(=O)C(C)N1CCN(S(=O)(=O)c2ccccc2)CC1)c1ccccc1 (centres undefined),x,x,4,11,8,17,x,x
O=C(COC(=O)c1cccc(O)c1)Nc1ccc(N2CCOCC2)cc1,x,-3,2,19,-15,-12,x,x
CCCCN(C)CCNC(=O)CCn1nc(-c2ccc(Cl)cc2)ccc1=O,3,3,-3,16,11,2,x,x
C/C(=N\OCC(=O)NC12CC3CC(CC(C3)C1)C2)c1cc2ccccc2o1,28,-17,40*,10,45*,19,22,36*
CN1CCN(C2=C(Cl)C(=O)C(c3cnc(N4CCCCC4)s3)=C(Cl)C2=O)CC1,72*,x,45*,15,72*,25,60*,44*
CC(C)N1CCC2(CC1)N=C(c1ccc3c(c1)OCO3)CC(c1cc(Cl)ccc1O)N2 (centres undefined),68*,120*,51*,40,53*,42,45*,51*
Cc1ccc(NS(=O)(=O)c2cc(C(=O)NCCCN(C)C)ccc2Cl)cc1Cl,x,0,-3,21,-18,-25,x,x
Cc1cc(S(=O)(=O)N2CCOCC2)c(C)s1,3,25,-1,20,6,3,x,x
CC(C)C(=O)Nc1ccccc1N1CCN(S(C)(=O)=O)CC1,24,4,9,-6,8,-10,x,x
S=C(NCc1ccccn1)Nc1ccccc1,24,-6,-5,7,18,-7,x,x
S=c1[nH]nc(COc2ccccc2)n1/N=C/C(Cl)=C/c1ccccc1,2,x,52*,38,60*,44,56*,46*
O=C(c1cc2ccccc2o1)N1CCN(c2cccc(Cl)c2)CC1,-4,1,1,7,-8,-5,x,x
CCCCCCN(C(=O)CCCCCN1C(=O)NC(c2ccc(-c3ccccc3)cc2)C(C(=O)OCc2ccccc2)=C1C)C(C)C(=O)NCCCC (centres undefined),37,x,8,9,3,-4,x,x
Cc1ccc(OCC(=O)O/N=C(\N)Cc2ccc(Cl)cc2)cc1,1,-7,78*,37,59*,42,44*,-11
SMILES,NALP1 yeast inh,PfHsp90 set2,TIM10 inh,NLRP3 yeast inh,tim10-1 inh,tim23-1 inh,tim10-1 confirm,tim10 confirm
Cc1ccc(-n2nnnc2C(Cl)(Cl)c2nnnn2-c2ccc(C)cc2)cc1,-16,128*,62*,50,45*,48,15,75*
CCCCN(C)CCNC(=O)c1cc2cc3ccc(OC)cc3nc2o1,17,2,57*,21,49*,38,29*,46*
C=C(CN(C)C)C(=O)c1ccc(OC2OC(COC(C)=O)C(OC(C)=O)C(OC(C)=O)C2OC(C)=O)cc1 (centres undefined),x,-16,x,x,x,x,x,x
Clc1ccc(CN2CCc3c([nH]c4ccccc34)C2)cc1Cl,27,-16,41*,19,75*,42,75*,58*
O=C(/C=C/c1cn(-c2ccccc2)nc1-c1cccnc1)c1ccco1,0,x,48*,12,57*,41,48*,41*
Cc1ccc(C(C)(C)NC(=O)C2CCC(=O)N(Cc3ccccc3F)C2)cc1 (centres undefined),5,-3,11,10,5,14,x,x
O=C(NCc1cccnc1)c1cccc(S(=O)(=O)Nc2cccc(Cl)c2)c1,x,-1,0,13,-11,0,x,x
COn1c(=O)c(-c2ccccc2)[n+]([O-])c2ccccc21,17,1,19,2,27,22,x,x
CN(C)c1ccc(C=c2c3ccccc3n3c2cc(-c2ccc(Cl)cc2)[n+]3C)cc1,x,-10,x,x,x,x,x,x
Cc1nc2c(o1)C(=O)c1ccccc1C2=Nc1ccccc1,x,-13,x,x,x,x,x,x
Cc1ccc(-c2csc(-c3c[nH]c4ccccc34)n2)c(C)c1,-8,-23,43*,29,41*,41,39*,48*
S=C(NCCc1ccc(Cl)cc1)NCc1ccco1,16,-1,24,18,34,-1,x,x
O=C(c1ccc(F)cc1)C(CN1CCOCC1)c1ccccc1 (centres undefined),1,-10,57*,42,53*,49,36*,64*
COc1cccc(N2CCN(CC(=O)Nc3nc4c(s3)CC(C)CC4)CC2)c1 (centres undefined),7,15,40*,8,40*,37,20,29
CCCCn1c(N)c(N(CCC(C)C)C(=O)c2[nH]c(C)c(C(=O)OCC)c2C)c(=O)[nH]c1=O,x,x,7,18,12,7,x,x
O=C(NC(=O)N1CCN(c2ccc([N+](=O)[O-])cn2)CC1)c1c(Cl)cccc1Cl,x,x,-27,23,-14,-17,x,x
Cc1cc(C)c(C(=O)/C=C/c2ccc(C(C)C)cc2)c(=O)[nH]1,10,15,43*,24,49*,26,53*,37*

# Compound activity: PubChem BioAssay, several laboratories
